# Hits are enriched below; roughly 19% of the tested compounds scored in any of these assays.
# IL1B secr inh = inflammasome signaling inhibition, IL-1 beta readout | AID 743279 | actives 4.7% (n = 360,000) | activity change, % at 57.5 µM | THP-1 LPS/ATP IL-1B secretion, AlphaLISA, 16 h; stronger effect = lower value; in the data active = activity change below about -50%; inconclusive = mostly about -30% to -49%
#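 Secreted IL-1B measured by AlphaLISA bead assay after 16 h compound exposure of THP-1 cells; compounds (final up to 57.5 uM) added 1 h before LPS (250 ng/mL) and ATP (1.25 mM) stimulation; lower signal means less secretion.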
# HT1080-NT tox = kills 2HG-producing HT-1080-NT fibrosarcoma cells; Potency, µM (highest dose often 46.1 µM), inactives show at the top dose activity, negative = less viability, actives largely listed as cytotoxic; HT-1080-NT fibrosarcoma viability, CellTiter-Glo ATP luminescence, 48 h; AID 686970; actives 1.6% (n = 360,000);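 also: NT is the 2HG producing partner of a matched IDH1 knockdown line; potency is read from the fitted curve at half-maximal effect; 0% = DMSO-treated cells and -100% = media-only wells without cells; nearly all actives have a fitted effect of over 55% in size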
#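 Viability by CellTiter-Glo luminescence after 48 h compound exposure at 37C of HT-1080-NT cells (750/well, RPMI, 5% FBS). % activity scaled between DMSO wells and medium-only wells, then curve-fitted and categorized by curve class.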
# HT1080 IDH1KD tx = kills HT-1080 cells with IDH1 knockdown | HT-1080 IDH1 knockdown viability, ATP luminescence, 48 h | Potency, µM (top dose mostly 46.1 µM), inactives show at the highest dose activity, negative = toxicity, hits mostly cytotoxic | actives 2% (n = 360,000) | AID 686971;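 also: potency is read from the fitted curve at half-maximal effect; 0% = DMSO wells and -100% = cell-free medium wells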
#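 In this qHTS, HT-1080 cells depleted of IDH1 are exposed for 48 h at 37 °C to compound titrations. Toxicity is scored from CellTiter-Glo luminescence, with DMSO as full viability and medium alone as none.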
# DT40 TDP1 CPT = growth inhibition of DT40 Tdp1-/-;hTDP1 cells with camptothecin (screen for TDP1 inhibitors). Potency, µM (titrated, usually from 46.2 µM), for inactives: at the top dose activity change, negative = growth inhibition, actives largely listed as inhibitors. actives 12% (n = 420,000). AID 686979. chicken DT40 Tdp1-/-;hTDP1 cells + 20 nM CPT, ATP luminescence, 48 h; also: potency is read from the fitted curve at half-maximal effect; nearly all actives have a fitted effect of over 55% in size
#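 Chicken DT40 Tdp1-/- cells complemented with human TDP1, 400 cells/well, exposed to compounds plus 20 nM camptothecin for at least 48 h at 37 C; viability read as ATP content by CellTiter-Glo luminescence.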
# TDP1 cell noCPT = qHTS for Inhibitors of human tyrosyl-DNA phosphodiesterase 1 (TDP1): qHTS in cells in absence of CPT; DT40 Tdp1-/- hTDP1 cells, no CPT, ATP luminescence, 48 h; actives 15% (n = 420,000); Potency, µM (titrated, usually from 46.2 µM), inactives show at the highest dose activity change, negative = growth inhibition, actives largely listed as inhibitors; also: potency is read from the fitted curve at half-maximal effect; nearly all actives have a fitted effect of over 55% in size
#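 Readout: luminescence from CellTiter-Glo after 30 min in the dark at RT. Cells: DT40 Tdp1-/- with stable hTDP1, 400/well. Exposure: compounds alone, ≥48 hr, 37 °C.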
# ELG1 DNA repair = ELG1-dependent DNA repair inhibition; actives 2.3% (n = 330,000); AID 504467; Potency, µM (titrated, usually from 46.1 µM), for inactives: at the top dose activity change, negative = inhibition, most hits filed as inhibitors; HEK293T ELG1-luciferase reporter, luminescence, 16 h; DNA damage induced by 5-fluorouridine; also: potency is read from the fitted curve at half-maximal effect; nearly all actives have a fitted effect of over 55% in size
#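 HEK293T cells expressing luciferase-tagged ELG1 (2,000/well) received 5-Fluorouridine plus compound or DMSO for 16 hr at 37 °C. Luciferase was read by ONE-Glo luminescence after 30 min at room temperature.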
# An asterisk follows results filed as active; u = inconclusive; x = not tested or not shown; [ ] = dose if it differs, or a comment. Unless noted, calls follow the shape of the dose curve; as a rule, active = well fitted curve in the direction sought with a large enough effect; inconclusive = small, poorly fitted or top-dose-only effect, or another doubt; inactive = no such curve, though single readings can be large; an effect the other way counts as inactive or inconclusive. Unless noted, % is scaled to controls: 0 for no effect and ±100 for the full control effect.
SMILES,IL1B secr inh,HT1080-NT tox,HT1080 IDH1KD tx,DT40 TDP1 CPT,TDP1 cell noCPT,ELG1 DNA repair
Clc1ccc2nnnc(-c3ccccc3)c2c1,-100*,u,u,3.3µM*,4.1µM*,u
COc1cccc(/C=N/NC(=O)c2ccc3nc[nH]c3c2)c1O,115,u,u,u,-30%,-4%
COc1ccc(S(=O)(=O)n2cnc3ccccc32)cc1OC,12,13%,6%,0%,-1%,2%
O=C(CCCC(=O)N1CCN(c2ccc([N+](=O)[O-])cc2)CC1)c1ccccc1,u,1%,-1%,u,10µM*,-2%
Cc1ncoc1C(=O)N1CCCC(C(=O)c2ccc(Oc3ccccc3)cc2)C1 (stereo not drawn),0,6%,7%,6%,-10%,u
COc1ccc2c(c1)OC(C)CN(CCNC(=O)c1csc(-c3cccs3)n1)C2 (stereo not drawn),x,x,x,-6%[9.04 µM],-14%,x
Cn1cc(S(=O)(=O)N2CCc3ccccc32)cc1C(=O)Nc1ccc(Cl)cc1,-7,-25%,-14%,26µM*,26µM*,-2%
COc1cccc(NC(=O)c2cc3c(=O)n(C)c4ccccc4c3n2C)c1,x,x,x,u,-13%,x
COc1cc(NC(=O)C/C(C)=N/NC(=O)C(OC)c2ccccc2)c(OC)cc1Cl (stereo not drawn),-21,0%,-2%,-5%,-1%,-4%
Cc1cc(C)n(S(=O)(=O)c2cc(C(=O)O)c(Cl)cc2Cl)n1,9,8%,13%,-1%,u,-1%
O=C(COc1ccc(Cl)cc1Br)NCC(c1ccco1)N1CCCC1 (stereo not drawn),-3,-10%,-13%,u,18µM*,u
COc1ccc(S(=O)(=O)NCC2CCCN(C(=O)CSC)C2)cc1 (stereo not drawn),0,-3%,4%,-17%,-1%,10%
CCCNC(=O)C1(C)CCN(Cc2cc(C(F)(F)F)ccc2Cl)C1 (stereo not drawn),40,11%,10%,23µM*,15µM*,x
COc1cc(Br)c(C[N+]2(CCOCCC3CCC4CC3C4(C)C)CCOCC2)cc1OC (stereo not drawn),x,x,x,1.9µM*,1.9µM*,x
CCOc1ncccc1C(=O)OCC(=O)c1ccc(Br)s1,-11,-2%,-3%,u,4.6µM*,18%
Cc1ccc(NS(=O)(=O)c2ccc(C(=O)N3CCN(c4ncccn4)CC3)cc2)cc1,-1,0%,2%,u,7.3µM*,5.8µM*
Nc1ccccc1SSc1ccccc1N,-97*,u,23µM*,5.2µM*,3.7µM*,u
COc1ccc(NC(=O)CC2C(=O)N(c3ccc(F)cc3)C(=O)N2Cc2ccco2)cc1 (stereo not drawn),x,x,x,u,2%,x
NS(=O)(=O)c1ccc(CCNC(=O)CNC(=O)c2ccccc2F)cc1,34,3%,1%,1%,-2%,15%
O=C(CCC1N=C2c3ccccc3N=C(SCc3ccc(Cl)cc3)N2C1=O)NC1CCCCC1 (stereo not drawn),x,x,x,-86%,13µM*,x
COc1ccccc1Oc1ccc(S(=O)(=O)N2CCOCC2)cc1S(=O)(=O)N1CCOCC1,-17,2%,0%,8%,-21%,3%
Cc1ccc(/C=C2/C(=O)N(c3ccccc3)C(=S)N2C)o1,0,-16%,-19%,u,23µM*,u
O=C(NCc1ccccc1)c1nncc(-c2ccccc2)n1,-9,14%,13%,-11%,-13%,u

# Screening data deposited in PubChem by National Center for Advancing Translational Sciences (NCATS).
